# These entries were drawn from the full list.
# aSyn 5UTR act = Activators working through SNCA 5'UTR binding (MLPCN) | 300,000 compounds, 7.1% hits | alpha-synuclein 5'UTR reporter, activators screen | activity score, % (tested at 7.5 µM), hits read low; in the data active = activity score below about -60%
# * = called active by the depositor.
SMILES,aSyn 5UTR act
COc1ccc(-n2cc(-c3ccccc3)[nH]c2=S)c(OC)c1,-74.9*
CN(C)CCCn1cnc2c(c1=N)C(c1ccccc1)c1ccc3ccccc3c1O2 (stereo not given),89.8
CCOC(=O)c1sc(Nc2nc3c(OC)cccc3s2)nc1C,-164.3*
O=C(c1cc([N+](=O)[O-])ccc1N1CCCCC1)N1CCc2ccccc21,81.2
O=C(NCc1ccccc1)c1c(Cl)nc(Cl)c(Cl)c1Cl,99.2
C[C@@H](CO)NC(=O)c1ccc2c3n(nc2c1)-c1ccc(Cl)cc1CO3,-192.2*
O=C(Nc1ccccn1)c1ccc(Br)c(S(=O)(=O)N2CCCC2)c1,-65.3*
CCC1(C)N=C(c2ccc3c(c2)OCO3)CC(c2ccccc2O)N1 (stereo not given),-286.1*
O=C(/C=C/c1ccccc1Cl)Nc1ccncc1,-345.6*
O=C(Nc1ccc(N2CCOCC2)c(Cl)c1)c1ccc2c(c1)OCCO2,-92.8*
CCC(=O)Nc1nnc(/C=C/c2ccccc2)s1,-137.7*
Brc1ccc2ncnc(NCc3ccco3)c2c1,-63.8*
COc1ccc(-c2nc3ccc([N+](=O)[O-])cc3[nH]2)cc1,-63.4*
CCCCCn1cnc2c(sc3nc4c(cc32)CSC(C)(C)C4)c1=O,-129.6*
COc1ccc(C(=O)N/N=C(/C)c2cccc(NC(=O)C(F)(F)F)c2)cc1,-107.7*
Cc1cccc(NC(=O)Nc2ccc(C)cc2Br)c1,-78.9*
CCCc1ccc2oc(C(=O)N(C)Cc3ccn[nH]3)c(C)c2c1,-84.6*
COc1cc(NC(=O)COc2ccccc2C)ccc1NC(=O)c1ccco1,-67.7*
CC(/C=N/Nc1nc(C)cc(C)n1)=C\c1ccc(C(C)C)cc1,-153.2*
O=[N+]([O-])c1ccccc1CSc1nc2ccccc2o1,-193.4*
Cc1ccnc(NC(=O)c2sc3ccccc3c2Cl)c1,78.2
O=C(Nc1cccc(-c2csc(Nc3ccccc3)n2)c1)c1ccccc1,-142.3*
CCn1c2ccccc2c2cc(NC(=O)CSc3nnc(-c4ccccc4)o3)ccc21,-155.4*
CCN1/C(=C/c2ccc3cc(C)ccc3[n+]2CC)Sc2ccc3sccc3c21,130.8
CCOC(=O)c1ccc2nc3c(cc2c1)CCS3,-148.5*
SMILES,aSyn 5UTR act
COc1cc(C2CC(c3cccs3)=NN2C(=O)CCl)ccc1OC(F)F (stereo not given),107.1
O=[N+]([O-])c1ccc(C2=NN(c3ccccc3)C(c3ccco3)C2)cc1 (stereo not given),-74.9*
Cn1c(=NC(=O)CS(=O)(=O)c2ccccc2)sc2ccccc21,-75.9*
Brc1ccc(-c2nc(-c3ccccc3)no2)o1,-141.5*
CC1CCN(c2ccc(-c3cccs3)nn2)CC1,101.5
COC(=O)c1c(-c2cccs2)csc1NC(=O)c1cccnc1,-86.6*
O=C(/C(=C/c1ccc(Cl)cc1)c1nc2ccccc2[nH]1)c1ccccc1,-217.2*
C=CCn1c(C)cc(-c2csc(NC(=O)C3=COCCO3)n2)c1C,-89.4*
CC1CCCN(S(=O)(=O)c2ccc(C(=O)Nc3nnc(-c4ccccc4Cl)o3)cc2)C1 (stereo not given),77.9
O=C1Nc2ccccc2S/C1=C/c1cccs1,-67.7*
CCCCC(=O)/C=C/n1c(=S)oc2ccccc21,-150.7*
COc1cccc(NC(=O)c2cnc(SCC(=O)NCc3ccc4c(c3)OCO4)n(C)c2=O)c1,-82.2*
Cc1ccc2nc(N(CCN(C)C)C(=O)c3ccc4c(c3)OCCO4)sc2c1,-110.3*
Cc1ccc2c(c1)c1cccc3c1n2CCN3CCC(N)=O,-171.9*
Nc1cc(-c2ccc(Br)cc2)[nH]n1,-89.9*
COc1ccccc1/C=N\Nc1ccccc1[N+](=O)[O-],-91.5*
COc1ccc(N2C(=O)c3ccccc3C2O)cc1 (stereo not given),-78.5*
CCC1CCCCN1C(=O)c1ccc([N+](=O)[O-])o1 (stereo not given),-78.7*
CC(C)c1ccc(-c2nnn(CCC#N)n2)cc1,-106.5*
O=C(Oc1ccc(N2C(=O)CCC2=O)cc1)c1ccccc1Cl,59.2
Cc1cc(/C=C(\C#N)C(=O)NC2CC2)c(C)[nH]1,-144.8*
CCn1cc(Br)c(-c2nc3ccccc3c(=O)n2N)n1,-99.5*
Cc1ccc(C(=O)Nc2cccc(C(=O)N3CCOCC3)c2)cc1,-89.1*
COc1ccc(/C(N)=N/OC(=O)c2cccc([N+](=O)[O-])c2)cc1OC,-95.7*
CCc1ccc(Nc2n[n+](-c3ccccc3)c(/C=C/c3ccccc3)s2)cc1,-169.2*
SMILES,aSyn 5UTR act
Cc1cccn2cc(-c3ccc4c(c3)NC(=O)CO4)nc12,-96.6*
Cc1ccc2[nH]c3c(NCc4ccco4)ncnc3c2c1,-203.0*
Cc1nc(C(=O)Nc2ccccc2)sc1C(=O)Nc1ccccc1,-166.2*
Cc1ccc(S(=O)(=O)N/N=c2\oc3ccccc3cc2C(=O)Nc2cccc(C)c2)cc1,-85.2*
Cn1nc(/C=C/c2ccccc2)ccc1=O,-189.7*
COc1ccc2c(c1OC)C(=O)OC2Nc1nc(-c2ccc(-c3ccccc3)cc2)cs1 (stereo not given),-233.4*
Cc1ccc(/C=N/NC(=S)N2CCOCC2)cc1,-85.0*
Cc1ccc(C(=O)CSc2nnc(C)s2)cc1,-85.0*
COc1ccc(OC)c(N/C(C)=C/C(=O)c2ccccc2)c1,-112.7*
O=C(/C=C/c1ccccc1Cl)c1ccc[nH]1,-342.9*
Cc1ccc(/C=N/Nc2ccc(F)cc2F)s1,-179.5*
